Several values for one entry are separate records, joined by “and”; a condition that tells them apart may be missing. Identical values can stand only once. The panel holds about 83,000 compounds, 20% with a hit somewhere; the sample as a whole holds those more often.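 Interpretation: 100, growth as untreated; towards 0, rising growth inhibition; 0, no net growth; 0 to -100, cell death. Compounds scoring below 10 were considered active.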 Activity calls are given as the source filed them.
What follows are compounds tested on UACC-62 melanoma (assay: NCI-60 one-dose screen, 48 h (100 = growth as untreated, 0 = no growth, -100 = all killed)). Conditions: 10 µM.
Experimental: Growth inhibition of the UACC-62 human tumor cell line is measured as a screen for anti-cancer activity. Cells are grown in 96 well plates and exposed to the test compound for 48 hours. Compounds are tested at a single concentration, which is 10^-5 M for most compounds. The reported endpoint is percent growth (GI% or GIPRCNT), where numbers from 0 - 100% represent growth inhibition, and numbers from -100% - 0 represent cell death. For example, a value of 40 represents 60% growth inhibition. A value of 0 means no net growth occurred over the course of the experiment. A value of -40 indicates 40% of cells at the beginning of the experiment died by the end of the experiment. A value of -100 means all cells are dead at the end of the experiment.
NCI-60 Human Tumor Cell Lines Screen was performed using the standard one-dose NCI protocol, which is described in more detail at https://dtp.cancer.gov/discovery_development/nci-60/default.htm.
Compounds with GIPRCNT values below 10 were considered active. Activity score was based on GIPRCNT using the following formula: […]
Score is 0 for GIPRCNT values of 100 or above, 50 for GIPRCNT values of 0, and 100 for GIPRCNT values of -100.
`COc1cc2oc3cc(=O)cc4oc(-c5ccccc5)cc(c2c2c1CCC(c1ccccc1)O2)c43` (stereo not given) was tested, and the growth was 73.5% (inactive).
`C#CCOC(=O)C(N)CS` (stereo not given) was tested, and the growth was 88.5% (inactive).
`Nc1nc(=S)c2[nH]cnc2[nH]1` was tested, and the growth was -21.9% (active).

Same assay, conditions: 10 µM unless noted
`CC(C)(C)OC(=O)c1ccc(NCc2cc(O)ccc2O)cc1` was tested, and the growth was 8.79% (active).
For `O=C(N=C1C(=O)C2(CCCCC2)C2(N=C(c3ccccc3)OC2=O)C12CCCCC2)c1ccccc1` (stereo not given), the growth was 58.6% (inactive).
`O=C1C=CC(=O)N1Cc1ccco1` was tested, and the growth was 86.4% (inactive).
With `CNc1ccc(O)cc1` the growth was 108% (inactive) and 89.3% (inactive).
`CN1C2C=CC(=O)C1C1C(=O)N(c3ccccc3)C(=O)C12` (stereo not given) was tested, and the growth was 84.3% (inactive).
In the case of `CC(=O)Nc1cscc1NC(C)=O`, the growth is reported as 93.7% (inactive).
With `O=[N+]([O-])c1cccc2ccc(N/N=C/c3ccccc3O)nc12` the growth was 85.5% (inactive) and 94.6% (inactive).
For `C/C(CC(C)C)=N/NC(N)=S`, the growth was 105% (inactive).
`CCCCOC1NC(=O)NC(=O)C1(F)C(=O)OCC` (stereo not given) was tested, and the growth was 72% (inactive) and 52.8% (inactive).
`O=S(=O)(O)c1ccc2cc(O)ccc2c1` was tested, and the growth was 99.7% (inactive).
With `Oc1cccnc1CN1CCOCC1` the growth was 101% (inactive) and 94.5% (inactive).
`Cc1cc(=NO)cc(C)n1O` was tested, and the growth was 102% (inactive).
With `Oc1ccc(O)c(-c2ccccc2)c1` the growth was 71.3% (inactive).
`CCOC(C)=N` was tested, and the growth was 102% (inactive).
In the case of `O=C1CCC(=O)N1CC1CC2CCC1C2` (stereo not given), the growth is reported as 96.5% (inactive) and 88.5% (inactive).
In the case of `COC(=O)c1nc(=S)[nH]c(C(=O)OC)c1C(=O)c1ccccc1`, the growth is reported as 92.6% (inactive).
`CSc1nc(N)c(N)c(N)n1` was tested, and the growth was 101% (inactive).
`CC(O)CCNC(c1ccccc1)C(O)c1ccccc1` (stereo not given) was tested, and the growth was 108% (inactive).
For `C/C=C(/C(=O)NC(N)=O)C(C)C`, the growth was 110% (inactive).
`CCC/C(=N/NC(N)=O)c1ccco1` was tested, and the growth was 92.7% (inactive).
With `CC1(CO)CCCC1NCCNC1CCCC1(C)CO` (stereo not given) the growth was 99% (inactive) and 102% (inactive).
For `CC(=O)Oc1ccc(C(c2ccc(OC(C)=O)cc2)c2ccccn2)cc1`, the growth was 96.5% (inactive) and 89.4% (inactive).
`O=c1[nH]c(=S)[nH]n1C(=S)n1[nH]c(=S)[nH]c1=O` was tested, and the growth was 94.4% (inactive).
For `O=c1[nH]c(=O)n(C2OC(CO)C(O)C2O)cc1I` (stereo not given), the growth was 102% (inactive) and 103% (inactive).
In the case of `CCCCNC(=O)c1ccccc1C`, the growth is reported as 101% (inactive).
In the case of `NC1=NC(c2ccccc2)N=C(Nc2ccccc2)N1` (stereo not given), the growth is reported as 89% (inactive).
For `COc1ccc(CCn2cnn3c(=O)c4ccccc4nc3c2=O)cc1OC`, the growth was 111% (inactive) and 102% (inactive).
For `CC(=O)/C(N=Nc1ccc(S(=O)(=O)c2ccc(N=N/C(C(C)=O)=C(/C)O)cc2)cc1)=C(\C)O`, the growth was 114% (inactive).
`Cc1c(Cl)c(C)c(Cc2c(C)c(Cl)c(C)c(Cl)c2O)c(O)c1Cl` was tested, and the growth was 18.2% (inactive).
With `CC(C)(C)OC(=O)NCCc1ccc(N)cc1` the growth was 100% (inactive).
`CCN(C)c1ccccc1` was tested, and the growth was 103% (inactive).
In the case of `CCOC(=O)CN1CCC(C(=O)OCC)CC1`, the growth is reported as 94.6% (inactive).
For `O=[N+]([O-])c1cccc(N=Cc2ccccc2)c1`, the growth was 103% (inactive).
With `COc1ccc2oc3c(ccc[n+]3C)c(=O)c2c1` the growth was 92.6% (inactive).

Same assay, conditions: 100 µM
For `COc1cc2oc3cc(=O)cc4oc(-c5ccccc5)cc(c2c2c1CCC(c1ccccc1)O2)c43` (stereo not given), the growth was 53% (inactive) and 10.4% (inactive).
In the case of `C#CCOC(=O)C(N)CS` (stereo not given), the growth is reported as 87.6% (inactive) and 90.2% (inactive).

Same assay, conditions: 250 µM
`Nc1nc(=S)c2[nH]cnc2[nH]1` was tested, and the growth was -67.7% (active) and -100% (active).

Reference: PubChem BioAssay (NCI)
